The values that follow come from PubChem BioAssay.

Active and inactive are the calls of the source. Unless noted, the rule behind the calls is not given here.

Test [1] relates to Wnt5a (protein binding on small-molecule microarray). The experiment in a line: small molecules binding Wnt5a protein – biophysical, small-molecule microarray, 635/667 nm fluorescence, primary screen (AID 1142).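 Note: fluorescence read at 667 nm with signal to noise per printed feature.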 The following applies: 635 nm fluorescence, higher = more signal.
Test [2] in a line: ATP-based viability of Huh7 replicon cells – cell-based, CellTiter-Glo luminescence, basal, 48 h, cytotoxicity control for HCV replication inhibitor project, primary screen (AID 1143).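 Note: Huh7 hepatoma cells carrying a hepatitis C replication reporter with no stimulus; test concentration not given here.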 The following applies: higher = more signal, called active from +8 up or from −8 down. A general note: In antiviral work, replicon cells carry a viral genome segment that copies itself.
Test [3] in a line: Pseudomonas biofilm growth suppression – PAO1 strain, BacTiter-Glo luminescence, LB-PBS, primary screen (AID 1144). The following applies: P. aeruginosa PAO1 biofilm, 12 h, higher = more signal.
The nature of test [4]: basal CRE-LacZ reporter activity in PC12 – cell-based, unstimulated, primary screen (AID 1145). Conditions: no forskolin, luminescence, 4.5 h, higher = more signal, called active from +8 up or from −8 down.
A short description of test [5]: forskolin-driven CRE-LacZ activity in PC12 – cell-based, CRE-LacZ reporter, forskolin-stimulated, primary screen (AID 1146).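 Note: PC12 cells with 6xCRE LacZ reporter stimulated by forskolin 10 µM; beta-galactosidase reporter signal reflecting CREB driven transcription.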 Conditions: luminescence, 4.5 h, higher = more signal, called active from +8 up or from −8 down.
Test [6] has as its target Streptavidin (Streptomyces avidinii) (UniProt P22629). The experiment in a line: compounds binding control protein streptavidin – biophysical, small-molecule microarray, 635/667 nm fluorescence, artefact control for SMM compound annotation, primary screen (AID 1147).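 Note: signal reflects streptavidin binding to arrayed compounds as a control protein.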 Conditions: higher = more signal.
The nature of test [7]: probe aInhba binding on compound microarray – biochemical, small-molecule microarray, 635/667 nm fluorescence, primary screen (AID 1148).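 Note: score merges 667nm spot fluorescence with signal-to-noise for antibody binding to printed compounds.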 Conditions: higher = more signal.
Test [8] addresses Torsin-1A (Homo sapiens) (UniProt O14656). The experiment in a line: TOR1A wild-type binding on microarray – cell lysate, small-molecule microarray, lysate, 635/667 nm, primary screen (AID 1149). The following applies: COS7 hTOR1A-WT lysate, 635 nm fluorescence, higher = more signal.
Test [9] has the same target. The experiment in a line: torsin A mutant lysate binding on microarrays – cell lysate, small-molecule microarray, COS7 lysate, 635/667 nm fluorescence, primary screen (AID 1150).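 Note: score pools 667 nm emission and signal to noise measuring lysate protein binding.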 The following applies: COS7 hTOR1A mutant lysate, 635 nm fluorescence, higher = more signal.
Test [10] has as its system Sonic hedgehog protein (Shh). The experiment in a line: Sonic hedgehog microarray binding compounds – biochemical, small-molecule microarray, 635/667 nm fluorescence, primary screen (AID 1151).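 Note: Shh protein binding to compounds spotted on small-molecule microarray slides; score combines spot fluorescence intensity with signal-to-noise across triplicate slides.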 Conditions: 635 nm fluorescence, higher = more signal.
Test [11] can be described thus: optical density shifts of acrAB sulA E. coli – strain DRC41, OD650, 48 h, E. coli filamentation inducer project, primary screen (AID 1152).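 Note: E. coli MC1000 strain DRC41 lacking acrAB efflux pump and sulA.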 The following applies: higher = more signal, called active from +8 up or from −8 down.
Test [12] in a line: probe aLefty1 binding on compound microarray – biochemical, small-molecule microarray, 635/667 nm fluorescence, primary screen (AID 1153).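 Note: score merges spot fluorescence with signal-to-noise ratio from the scanned slide images.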 The following applies: higher = more signal.
A short description of test [13]: plasmodial surface anion channel blockers, osmotic lysis – cell-based, P. falciparum Indochina, OD700, 1 h, primary screen (AID 1154). The following applies: P. falciparum Indochina infected RBC osmotic lysis, higher = more signal, called active from +8 up or from −8 down.
Test [14] in a line: plasmodial surface anion channel blockers, osmotic lysis – cell-based, P. falciparum Indochina, OD700, 2 h, primary screen (AID 1155).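 Note: lysis reports solute entry through the parasite surface anion channel PSAC.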 Conditions: P. falciparum Indochina infected erythrocytes, higher = more signal, called active from +8 up or from −8 down.
Test [15] can be described thus: changes in parasitized red cell lysis, either direction – P. falciparum Indochina, OD700, 3 h, PSAC antagonist project, primary screen (AID 1156). Conditions: P. falciparum-infected erythrocytes, osmotic lysis, higher = more signal, called active from +8 up or from −8 down.
Test [16] can be described thus: plasmodial surface anion channel blockers, osmotic lysis – cell-based, P. falciparum Indochina, OD700, 18 h, primary screen (AID 1157). The following applies: P. falciparum Indochina infected erythrocytes, osmotic lysis OD700, 18 h; higher = more signal, called active from +8 up or from −8 down.
A short description of test [17]: S6 kinase pathway phospho-S6 level changes – cell-based, A549, cytoblot, luminescence, serum-stimulated, primary screen (AID 1158).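 Note: serum-stimulated A549 lung adenocarcinoma cells; signal is phosphorylated S6 detected by cytoblot immunostaining with HRP secondary.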 The following applies: 5 h, higher = more signal.
Test [18] concerns the target NADPH oxidase 2 (Homo sapiens) (UniProt P04839). The experiment in a line: compounds shifting NOX2 Amplex Red fluorescence – cell-based, HEK293-NOX2, PMA-stimulated, NOX inhibitor project, primary screen (AID 1159). Note: test concentration not given here. Conditions: 45 min, higher = more signal, called active from +8 up or from −8 down.
The target of test [19] is NADPH oxidase 4 (Homo sapiens) (UniProt Q9NPH5). The experiment in a line: compounds shifting NOX4 Amplex Red fluorescence – cell-based, HEK293-NOX4, tetracycline-induced, NOX inhibitor project, primary screen (AID 1160). The following applies: HEK293-NOX4, Amplex Red H2O2 fluorescence, 45 min; higher = more signal, called active from +8 up or from −8 down.
Chain of NADPH oxidase 4 (Homo sapiens) (Q9NPH5 whole entry, looked up): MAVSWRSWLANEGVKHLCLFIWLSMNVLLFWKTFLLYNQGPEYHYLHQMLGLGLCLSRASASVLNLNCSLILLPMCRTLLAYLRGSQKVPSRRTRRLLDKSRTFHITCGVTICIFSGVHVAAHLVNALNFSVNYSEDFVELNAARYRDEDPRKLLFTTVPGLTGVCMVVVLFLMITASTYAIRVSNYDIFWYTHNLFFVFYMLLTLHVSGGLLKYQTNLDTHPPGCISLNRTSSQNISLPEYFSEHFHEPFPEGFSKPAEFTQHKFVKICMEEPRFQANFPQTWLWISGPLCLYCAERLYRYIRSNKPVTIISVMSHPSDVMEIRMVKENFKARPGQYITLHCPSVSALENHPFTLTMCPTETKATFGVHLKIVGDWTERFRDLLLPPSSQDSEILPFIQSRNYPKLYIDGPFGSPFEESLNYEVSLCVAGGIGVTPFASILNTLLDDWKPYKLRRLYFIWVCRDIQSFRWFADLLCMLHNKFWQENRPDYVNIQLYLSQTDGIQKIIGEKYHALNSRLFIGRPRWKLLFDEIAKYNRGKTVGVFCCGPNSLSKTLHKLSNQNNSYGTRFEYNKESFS
The target of test [20] is NADPH oxidase 5 (Homo sapiens) (UniProt Q96PH1). The experiment in a line: compounds shifting NOX5 Amplex Red fluorescence – cell-based, HEK293-NOX5, NOX inhibitor project, primary screen (AID 1161). Conditions: HEK293-NOX5, ionomycin, 45 min, higher = more signal.
Chain of NADPH oxidase 5 (Homo sapiens) (Q96PH1 whole entry, looked up): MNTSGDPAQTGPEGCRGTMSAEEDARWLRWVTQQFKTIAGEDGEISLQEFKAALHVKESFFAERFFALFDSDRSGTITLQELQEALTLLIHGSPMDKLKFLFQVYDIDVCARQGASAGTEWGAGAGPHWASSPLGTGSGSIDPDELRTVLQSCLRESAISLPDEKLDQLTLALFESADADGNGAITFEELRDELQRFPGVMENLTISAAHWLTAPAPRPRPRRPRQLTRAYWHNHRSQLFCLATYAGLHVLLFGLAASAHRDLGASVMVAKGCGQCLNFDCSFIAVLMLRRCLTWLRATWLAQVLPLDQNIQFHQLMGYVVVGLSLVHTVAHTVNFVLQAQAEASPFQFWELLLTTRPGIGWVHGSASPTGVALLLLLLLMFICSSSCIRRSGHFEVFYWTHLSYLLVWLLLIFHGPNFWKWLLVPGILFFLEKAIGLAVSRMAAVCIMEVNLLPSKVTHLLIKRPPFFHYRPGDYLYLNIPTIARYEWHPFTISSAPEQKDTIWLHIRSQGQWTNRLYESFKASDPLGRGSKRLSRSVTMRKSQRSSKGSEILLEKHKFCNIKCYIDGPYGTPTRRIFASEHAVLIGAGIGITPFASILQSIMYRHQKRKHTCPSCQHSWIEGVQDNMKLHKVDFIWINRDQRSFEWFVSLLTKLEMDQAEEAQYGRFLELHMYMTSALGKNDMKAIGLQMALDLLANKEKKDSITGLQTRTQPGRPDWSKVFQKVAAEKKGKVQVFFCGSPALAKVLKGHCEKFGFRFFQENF

Chain of NADPH oxidase 2 (Homo sapiens) (P04839 whole entry, looked up): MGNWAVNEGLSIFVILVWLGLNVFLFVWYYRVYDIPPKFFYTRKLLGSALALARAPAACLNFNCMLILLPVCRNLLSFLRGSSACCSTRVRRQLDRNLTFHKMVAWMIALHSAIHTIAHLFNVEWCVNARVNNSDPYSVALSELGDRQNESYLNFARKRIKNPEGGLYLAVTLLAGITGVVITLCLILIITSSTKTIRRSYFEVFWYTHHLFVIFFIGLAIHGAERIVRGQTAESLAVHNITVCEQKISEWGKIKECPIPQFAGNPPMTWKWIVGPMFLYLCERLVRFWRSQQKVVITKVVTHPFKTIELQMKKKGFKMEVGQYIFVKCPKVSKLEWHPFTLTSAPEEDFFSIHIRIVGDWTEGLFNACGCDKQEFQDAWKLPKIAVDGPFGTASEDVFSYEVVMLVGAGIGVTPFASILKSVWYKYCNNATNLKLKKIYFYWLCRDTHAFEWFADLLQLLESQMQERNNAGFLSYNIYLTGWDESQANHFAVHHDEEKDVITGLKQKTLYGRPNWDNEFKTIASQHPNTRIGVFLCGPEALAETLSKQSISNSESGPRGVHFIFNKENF
Chain of Streptavidin (Streptomyces avidinii) (P22629 whole entry, looked up): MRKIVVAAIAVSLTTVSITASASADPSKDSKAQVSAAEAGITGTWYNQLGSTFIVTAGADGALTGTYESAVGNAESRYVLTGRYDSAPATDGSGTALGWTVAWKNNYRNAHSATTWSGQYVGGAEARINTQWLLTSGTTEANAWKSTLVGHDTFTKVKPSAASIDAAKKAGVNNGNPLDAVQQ
Chain of Torsin-1A (Homo sapiens) (O14656 whole entry, looked up): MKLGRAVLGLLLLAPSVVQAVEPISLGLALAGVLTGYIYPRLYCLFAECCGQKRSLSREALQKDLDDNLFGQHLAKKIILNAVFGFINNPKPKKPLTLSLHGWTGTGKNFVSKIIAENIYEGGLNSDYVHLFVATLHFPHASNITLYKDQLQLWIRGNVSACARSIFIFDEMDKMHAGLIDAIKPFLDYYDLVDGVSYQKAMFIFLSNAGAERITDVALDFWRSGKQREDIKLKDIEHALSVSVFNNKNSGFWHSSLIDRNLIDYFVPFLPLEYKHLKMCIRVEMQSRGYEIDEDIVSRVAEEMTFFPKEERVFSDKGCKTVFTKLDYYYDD

Consider `CC(C)C(=C=CC[C@@H](O)c1ccc(OCCO)cc1)C[C@@H](O)COCc1ccccc1`, for which the composite z-score in test [1] was 0.13; in test [6], -0.0104; in [7] it was -0.0762; in test [8], -0.372; in test [9] it was -0.208; in test [10] it was 2.09. This molecule also had a composite z-score in [12] of 0.0341. In addition, the z-score in [2] was -2.24 (inactive); in test [3], -0.933 (inactive); in test [4], 6.97 (inactive); in test [5], -1.23 (inactive); in test [11], 1.45 (inactive); in [13], 8.51 (active). In addition, the z-score in test [14] is -0.15 (inactive); in [15], 0.776 (inactive); in test [16] it was -0.46 (inactive); in test [17], 4.27; in test [18], -2.13 (inactive); in test [19], -0.915 (inactive). For the same molecule, in test [20], the z-score was -2.41.

Consider `CC(C)N1C(=O)C[C@@](C(=O)NCC(F)(F)F)(c2ccc([N+](=O)[O-])cc2)[C@H]1c1ccc(CO)cc1`, for which the composite z-score in [1] was -0.492; in test [6], 0.14; in test [7] it was -0.128; in test [8], 0.894; in test [9], 0.0412; in [10], 1.24. In test [12], this molecule yielded a composite z-score of -0.101. Further, the z-score was -4.06 (inactive) in [2]; -1.76 (inactive) in test [3]; -0.761 (inactive) in test [4]; -1.24 (inactive) in test [5]; 1.09 (inactive) in [11]; 0.642 (inactive) in test [13]. In addition, the z-score was -0.558 (inactive) in test [14]; 0.533 (inactive) in [15]; -1.68 (inactive) in test [16]; 2.47 in [17]; 0.271 (inactive) in test [18]; 0.465 (inactive) in test [19]. Besides, the z-score in test [20] was -0.127.

In the case of `COCCCNC(=O)[C@@]1(C)c2ccccc2C(=O)N(C(C)C)[C@H]1c1ccc(CO)cc1`, the composite z-score is 0.292 in test [1]; 0.889 in [6]; 0.143 in [7]; -0.277 in test [8]; 0.776 in test [9]; 1.38 in test [10]. The molecule also returned a composite z-score in test [12] of 0.163. The z-score in test [2] was 0.169 (inactive); in [3], 0.0334 (inactive); in test [4], 0.234 (inactive); in test [5] it was 0.174 (inactive); in [11], -0.794 (inactive); in [13], 0.877 (inactive). For the same molecule, the z-score in test [14] was -0.057 (inactive); in [15], 0.386 (inactive); in [16] it was 0.743 (inactive); in [17] it was -0.504; in test [18], -0.636 (inactive); in test [19] it was 0.43 (inactive). For the same molecule, the z-score in [20] was -0.249.

Consider `CC(C)C[C@@H]1NC(=O)[C@H](C(C)C)NC(=O)[C@@]23C(=O)N[C@@H](Cc4ccccc4)C2[C@H](C)[C@@]2(C)O[C@H]2C3/C=C/CC/C=C/CNC1=O` (stereo not given in full), for which the composite z-score in test [1] worked out at 0.513; in [6] it was 0.186; in [7], 0.399; in test [8] it was 0.356; in test [9] it was 0.0386; in [10], 1.71. Besides, in [12], the composite z-score was determined as 0.131. In addition, the z-score is -3.05 (inactive) in test [2]; -1.07 (inactive) in test [3]; -0.319 (inactive) in test [4]; -1.23 (inactive) in test [5]; -0.62 (inactive) in test [11]; 4.9 (inactive) in test [13]. Also, the z-score is 0.538 (inactive) in [14]; 0.841 (inactive) in test [15]; 0.771 (inactive) in test [16]; 0.116 in test [17]; -0.159 (inactive) in test [18]; 0.338 (inactive) in [19]. In addition, in test [20], the z-score is -0.477.

With `CN1C(=O)C2C=CC(C(O)c3ccccc3)N(N(c3ccccc3)c3ccccc3)C2C1=O` (stereo not given), the composite z-score was -0.117 in test [1]; 0.39 in [6]; 0.0051 in test [7]; -0.351 in test [8]; -0.398 in test [9]; 0.522 in [10]. Besides, the composite z-score in [12] was found to be 0.267. The z-score in test [2] is 0.653 (inactive); in test [3], 0.808 (inactive); in test [4] it was -0.712 (inactive); in test [5], 0.635 (inactive); in test [11] it was -0.84 (inactive); in [13], 0.581 (inactive). The z-score was 0.693 (inactive) in [14]; -0.284 (inactive) in [15]; 0.9 (inactive) in test [16]; -0.809 in test [17]; -1.19 (inactive) in test [18]; -0.586 (inactive) in test [19]. Moreover, in [20], the z-score was 0.121.

`C[N+](C)(C)CCCC[C@@H]1NC(=O)[C@H]2C[C@@H](C(=O)NCCCCCCNC(=O)CS)[C@@H](c3cccc(OCCO)c3)N2C1=O`: the composite z-score is -0.298 in test [1]; -0.667 in [6]; -0.21 in test [7]; -0.182 in [8]; -0.14 in [9]; -0.396 in [10]. Also, the composite z-score in test [12] amounted to 0.0774. Besides, the z-score in test [2] is 0.2 (inactive); in [3], -0.635 (inactive); in [4] it was -0.683 (inactive); in [5], 0.0114 (inactive); in test [11], 0.415 (inactive); in test [13] it was 3.29 (inactive). In addition, the z-score is 0.679 (inactive) in [14]; 1.8 (inactive) in test [15]; 0.0805 (inactive) in test [16]; 0.0934 in test [17]; 1.18 (inactive) in [18]; 0.639 (inactive) in [19]. In addition, the z-score in test [20] came to 1.24.

Turning to `COCCOC(=O)N1C(=O)[C@@]2(c3ccccc31)[C@H](c1ccc(O)cc1)N1[C@H](c3ccccc3)[C@H](c3ccccc3)OC(=O)[C@H]1[C@@H]2C(=O)Nc1nc2ccccc2s1`, the composite z-score in test [1] was determined as 0.243; in [6], 0.795; in test [7] it was 0.225; in test [8], 0.514; in [9] it was 1.23; in test [10], 1.13. The composite z-score in test [12] turned out to be 0.541. Also, the z-score in [2] is -1.67 (inactive); in test [3] it was 0.272 (inactive); in test [4], -0.467 (inactive); in test [5], 2.42 (inactive); in test [11], 0.894 (inactive); in [13], 1.31 (inactive). Moreover, the z-score in [14] was 1.1 (inactive); in test [15] it was 0.109 (inactive); in [16] it was 1.41 (inactive); in [17], 0.172; in test [18], 1.41 (inactive); in [19] it was 0.449 (inactive). Moreover, the z-score in test [20] amounted to 1.41.

Consider `CC(C)C(=C=CC[C@@H](O)c1ccc(OCCO)cc1)C[C@@H](O)c1ccccn1`, for which the composite z-score is 0.207 in test [1]; 0.0453 in [6]; -0.231 in test [7]; 0.75 in [8]; 0.205 in [9]; 2.26 in test [10]. For the same molecule, the composite z-score in test [12] is -0.101. For the same molecule, the z-score is -0.661 (inactive) in test [2]; 0.205 (inactive) in [3]; 0.145 (inactive) in test [4]; 1.4 (inactive) in [5]; -0.197 (inactive) in [11]; 6.54 (inactive) in test [13]. Besides, the z-score in test [14] was 0.977 (inactive); in test [15], 0.166 (inactive); in test [16], 0.479 (inactive); in [17] it was -0.652; in test [18], 0.0116 (inactive); in [19], 0.26 (inactive). The z-score in test [20] was -0.124.
